Measured values from PubChem BioAssay (NCI).
This is part of a sample that, as a whole, favours compounds with a hit. Of some 83,000 tested, about 20% had one in any assay.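 Assay: single dose, 48 h. Readout: percent growth (0 = no net growth; negative = cell death). Active: <10.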 Active and inactive are the calls of the source.

Assays:
Assay in all cases: NCI-60 one-dose screen, 48 h (100 = growth as untreated, 0 = no growth, -100 = all killed)
Details in all cases: 10 µM unless noted
HCT-15 colon = test system: HCT-15 colon
HT29 colon = test system: HT29 colon
SNB-75 CNS = test system: SNB-75 CNS
SNB-19 CNS = test system: SNB-19 CNS
U251 CNS = test system: U251 CNS
PC-3 prostate = test system: PC-3 prostate
SK-MEL-5 melanoma = test system: SK-MEL-5 melanoma
UACC-62 melanoma = test system: UACC-62 melanoma
LOX IMVI melanoma = test system: LOX IMVI melanoma
SK-MEL-2 melanoma = test system: SK-MEL-2 melanoma
EKVX NSCLC = test system: EKVX NSCLC
SN12C renal = test system: SN12C renal
UO-31 renal = test system: UO-31 renal
TK-10 renal = test system: TK-10 renal
ACHN renal = test system: ACHN renal
CAKI-1 renal = test system: CAKI-1 renal
A498 renal = test system: A498 renal
CCRF-CEM leukemia = test system: CCRF-CEM leukemia
MOLT-4 leukemia = test system: MOLT-4 leukemia
SK-MEL-28 melanoma = test system: SK-MEL-28 melanoma

Measured: growth

C=C1CC[C@@H]2[C@](C)(CO)[C@H](O)CC[C@@]2(C)[C@@H]1C/C(O)=C1\CCOC1=O
inactive: HCT-15 colon 90.9% | HT29 colon 96.5% | SNB-75 CNS 96.4% | SNB-19 CNS 97.9% | U251 CNS 88.2% | PC-3 prostate 99.7% | SK-MEL-5 melanoma 101% | UACC-62 melanoma 88.9% | LOX IMVI melanoma 72.9% | SK-MEL-2 melanoma 103% | EKVX NSCLC 102% | SN12C renal 86.8% | UO-31 renal 99.4% | TK-10 renal 114% | ACHN renal 101% | CAKI-1 renal 101% | A498 renal 94.4% | CCRF-CEM leukemia 60.2% | MOLT-4 leukemia 104%

N#Cc1c(Nc2ccccc2)nn2c(-c3ccc([N+](=O)[O-])cc3)ccnc12
inactive: HCT-15 colon 99.3% | HT29 colon 103% | SNB-75 CNS 102% | SNB-19 CNS 100% | U251 CNS 99.8% | PC-3 prostate 103% | SK-MEL-5 melanoma 88.6% | UACC-62 melanoma 93.3% | LOX IMVI melanoma 93.7% | SK-MEL-28 melanoma 100% | EKVX NSCLC 99.5% | SN12C renal 104% | UO-31 renal 84% | TK-10 renal 98% | ACHN renal 102% | CAKI-1 renal 91.9% | CCRF-CEM leukemia 104% | MOLT-4 leukemia 105%

Cc1ccc(CSc2nc(-c3ccc(Cl)cc3)c(C#N)c(N3CCOCC3)n2)cc1
inactive: HCT-15 colon 95.9% | HT29 colon 91.2% | SNB-75 CNS 108% | SNB-19 CNS 95.4% | U251 CNS 96.7% | PC-3 prostate 80.3% | SK-MEL-5 melanoma 96.5% | UACC-62 melanoma 73.1% | LOX IMVI melanoma 96.6% | SK-MEL-28 melanoma 93.8% | EKVX NSCLC 95.1% | SN12C renal 98.1% | UO-31 renal 86.1% | TK-10 renal 105% | ACHN renal 98.9% | CAKI-1 renal 76.4% | MOLT-4 leukemia 85%
active: CCRF-CEM leukemia 1.17%

NS(=O)(=O)c1ccc(-n2cc(CN3CCNCC3)nn2)cc1
inactive: HCT-15 colon 104% | HT29 colon 109% | SNB-75 CNS 92.1% | SNB-19 CNS 102% | U251 CNS 105% | PC-3 prostate 102% | SK-MEL-5 melanoma 100% | UACC-62 melanoma 99% | LOX IMVI melanoma 107% | SK-MEL-2 melanoma 110% | EKVX NSCLC 104% | SN12C renal 110% | UO-31 renal 92.9% | TK-10 renal 100% | ACHN renal 109% | CAKI-1 renal 95.9% | A498 renal 107% | CCRF-CEM leukemia 109% | MOLT-4 leukemia 103%

CCOC(=O)c1c(NC(=O)c2ccccc2C(F)(F)F)sc2c1CCC(=O)C2
inactive: HCT-15 colon 10.5% | HT29 colon 75.4% | SNB-75 CNS 65.4% | SNB-19 CNS 18.6% | U251 CNS 17.5% | PC-3 prostate 14.6% | SK-MEL-28 melanoma 80.1% | SK-MEL-2 melanoma 91.2% | EKVX NSCLC 32.2% | SN12C renal 25.8% | TK-10 renal 91.1% | CAKI-1 renal 21.1% | A498 renal 85.2% | CCRF-CEM leukemia 10.3% | MOLT-4 leukemia 94.2%
active: SK-MEL-5 melanoma -50.3% | LOX IMVI melanoma 3.5% | UO-31 renal -1.08% | ACHN renal 6.88%

COc1ccc2[nH]cc(/C=N/Nc3nc4ccccc4s3)c2c1
inactive: HCT-15 colon 22.9% | HT29 colon 59.9% | SNB-75 CNS 66.5% | SNB-19 CNS 80% | U251 CNS 55.7% | PC-3 prostate 33.2% | SK-MEL-5 melanoma 83.7% | UACC-62 melanoma 73.1% | LOX IMVI melanoma 30.7% | SK-MEL-2 melanoma 80.5% | EKVX NSCLC 50% | SN12C renal 69.6% | UO-31 renal 37.4% | TK-10 renal 103% | ACHN renal 63.9% | CAKI-1 renal 41.3% | A498 renal 63.4% | CCRF-CEM leukemia 47.3% | MOLT-4 leukemia 35.9%

C/C(=N\O)[C@H]1C[C@]23CC[C@]4(C)[C@H](CC[C@@H]5[C@@]6(C)CC/C(=N/O)C(C)(C)[C@@H]6CC[C@]54C)[C@H]2[C@H](C)C1(C)OC3
inactive: HCT-15 colon 105% | HT29 colon 113% | SNB-75 CNS 72% | SNB-19 CNS 97.7% | U251 CNS 110% | PC-3 prostate 94.8% | SK-MEL-5 melanoma 100% | LOX IMVI melanoma 98.2% | SK-MEL-28 melanoma 110% | SK-MEL-2 melanoma 110% | EKVX NSCLC 70.9% | SN12C renal 91.5% | UO-31 renal 67% | TK-10 renal 73.7% | ACHN renal 104% | CAKI-1 renal 65.2% | A498 renal 72% | CCRF-CEM leukemia 101% | MOLT-4 leukemia 98.7%

O=C(Nc1cccc(C(F)(F)F)c1)c1cc(-c2ccc(F)cc2F)ccc1O
active: HCT-15 colon 8.57% | SNB-75 CNS -0.914% | PC-3 prostate 7.15% | SK-MEL-5 melanoma -66% | UACC-62 melanoma 2.01% | LOX IMVI melanoma 0.316% | SK-MEL-2 melanoma -12.6% | EKVX NSCLC 9.81% | SN12C renal 2.11% | UO-31 renal -14.3% | ACHN renal 5.71% | CAKI-1 renal -21% | A498 renal -38.5% | MOLT-4 leukemia 4.43%
inactive: HT29 colon 74.1% | SNB-19 CNS 11.4% | U251 CNS 10.4% | TK-10 renal 12.6% | CCRF-CEM leukemia 20.8%

NC/C(=C/F)COc1ccc2nc(NCc3cccnc3)oc2c1
inactive: HCT-15 colon 109% | HT29 colon 112% | SNB-75 CNS 63.1% | SNB-19 CNS 105% | U251 CNS 105% | PC-3 prostate 104% | SK-MEL-5 melanoma 99.5% | LOX IMVI melanoma 98% | SK-MEL-28 melanoma 110% | SK-MEL-2 melanoma 105% | EKVX NSCLC 68.5% | SN12C renal 86.3% | UO-31 renal 62.1% | TK-10 renal 74.7% | ACHN renal 100% | CAKI-1 renal 69.8% | A498 renal 50.5% | CCRF-CEM leukemia 99.9% | MOLT-4 leukemia 106%

CCn1c(SCC(=O)Nc2cccc(C(=O)/C=C/c3cc(OC)c(OC)c(OC)c3)c2)nc2ccccc2c1=O
inactive: SNB-19 CNS 39.9% | U251 CNS 30.1% | PC-3 prostate 46.8% | SK-MEL-5 melanoma 33.9% | SK-MEL-28 melanoma 77% | SK-MEL-2 melanoma 109% | EKVX NSCLC 68.6% | SN12C renal 37.6% | UO-31 renal 37.5% | TK-10 renal 132% | ACHN renal 41.7% | CAKI-1 renal 45.4% | A498 renal 71.3% | MOLT-4 leukemia 22.4%
active: HCT-15 colon -13.9% | HT29 colon 1.12% | SNB-75 CNS -4.22% | LOX IMVI melanoma -73.6% | CCRF-CEM leukemia 4.6%

CC(C)(C)n1cc(-c2ccnc(NCCCNS(=O)(=O)c3cccc(F)c3)n2)c(-c2ccc(Cl)c(O)c2)n1
inactive: HCT-15 colon 89.6% | HT29 colon 94.8% | SNB-75 CNS 110% | SNB-19 CNS 103% | U251 CNS 106% | PC-3 prostate 67.5% | SK-MEL-5 melanoma 95.5% | UACC-62 melanoma 89.5% | LOX IMVI melanoma 96.4% | SK-MEL-2 melanoma 98.4% | SN12C renal 90.9% | UO-31 renal 101% | TK-10 renal 152% | ACHN renal 97% | CAKI-1 renal 95.8% | A498 renal 91.4% | CCRF-CEM leukemia 71.4% | MOLT-4 leukemia 77.4%

Nc1ncc(-c2ccc3ncnc(Nc4cccc(Cl)c4F)c3c2)cn1
inactive: HCT-15 colon 56.4% | HT29 colon 78.9% | SNB-75 CNS 53.2% | SNB-19 CNS 59.4% | U251 CNS 67.9% | PC-3 prostate 61% | SK-MEL-5 melanoma 63.6% | UACC-62 melanoma 38.9% | LOX IMVI melanoma 77.4% | SK-MEL-2 melanoma 95.3% | EKVX NSCLC 11.7% | SN12C renal 50.9% | UO-31 renal 34.6% | ACHN renal 25.3% | CAKI-1 renal 38% | CCRF-CEM leukemia 65.6% | MOLT-4 leukemia 72.3%
active: TK-10 renal -2.85% | A498 renal -10.7%

O=C(NCCN1CCCC1)c1ccc(-c2nc3ccc4[nH]ncc4c3c3c2CCCC3)cc1
inactive: HCT-15 colon 26.1% | SNB-75 CNS 33.7% | U251 CNS 10.7% | UACC-62 melanoma 18.4% | SK-MEL-2 melanoma 10.1% | EKVX NSCLC 24% | UO-31 renal 43.3% | TK-10 renal 27.3% | ACHN renal 15.8%
active: HT29 colon 4.8% | SNB-19 CNS 7.71% | PC-3 prostate 8.15% | SK-MEL-5 melanoma 5.04% | LOX IMVI melanoma -89.6% | SN12C renal 8.98% | A498 renal -80% | CCRF-CEM leukemia 9% | MOLT-4 leukemia -26%

O=S(=O)(NC1c2ccccc2C[C@H]1O)c1ccc(Cl)cc1Cl (stereo partly specified)
inactive: HCT-15 colon 94.6% | HT29 colon 109% | SNB-75 CNS 86.4% | SNB-19 CNS 96.3% | U251 CNS 98.7% | PC-3 prostate 84.1% | SK-MEL-5 melanoma 99.4% | UACC-62 melanoma 74.9% | LOX IMVI melanoma 93.3% | SK-MEL-2 melanoma 101% | EKVX NSCLC 98.8% | SN12C renal 96.8% | UO-31 renal 68.7% | TK-10 renal 119% | ACHN renal 96.2% | CAKI-1 renal 82.4% | A498 renal 103% | CCRF-CEM leukemia 105% | MOLT-4 leukemia 105%

Nc1nc(-c2cccc([N+](=O)[O-])c2)c(N=Nc2ccc(Br)cc2)s1
inactive: HT29 colon 30.1% | SNB-19 CNS 29.9% | CCRF-CEM leukemia 31.9% | MOLT-4 leukemia 29.5%
active: HCT-15 colon 0.133% | SNB-75 CNS -27.9% | U251 CNS -89.3% | PC-3 prostate 2.83% | SK-MEL-5 melanoma -38.5% | UACC-62 melanoma -37.8% | LOX IMVI melanoma -84% | EKVX NSCLC 8.7% | SN12C renal -26.8% | UO-31 renal -80.3% | TK-10 renal -96.2% | ACHN renal -96.7% | CAKI-1 renal -87.9%

C[C@@H]1C[C@H]2C(=O)O[C@@H](C)C(NC(=O)[C@H](Cc3cc(F)cc(F)c3)NC(=O)Nc3ccc(Cl)cc3F)C(=O)N3CCC[C@H]3C(=O)N3CCCC[C@H]3C(=O)N[C@@H](CO)C(=O)N2C1 (stereo partly specified)
inactive: HCT-15 colon 13.2% | HT29 colon 35.3% | SNB-75 CNS 30.8% | SNB-19 CNS 28.1% | U251 CNS 30% | PC-3 prostate 15.5% | UACC-62 melanoma 29.5% | LOX IMVI melanoma 29.5% | EKVX NSCLC 30.9% | SN12C renal 21.5% | UO-31 renal 34.9% | TK-10 renal 54.7% | ACHN renal 31.9% | CAKI-1 renal 17.5% | CCRF-CEM leukemia 32.7% | MOLT-4 leukemia 36.5%
active: SK-MEL-5 melanoma -2.76%
